# Data: PubChem BioAssay (NCATS)
# Several values for one entry are separate records, joined by “and”; a condition that tells them apart may be missing. Equal entries are not always repeated. Results filed as inconclusive are left out. A number with no mark means an inactive call. The call rests on the fitted dose curve; in most records, active means well fitted activation curve with a large enough effect; inconclusive means small, poorly fitted or top-dose-only effect; inactive means no such curve, though single readings can be large or run the other way. Positions of bridges follow the written chain, without caps; N, C: chain ends. Non-standard residues stand in square brackets, D forms with d. Residues, ends and D or L forms follow the SMILES beside them. hArg = N=C(N)NCCCC[C@H](N)C(=O)O; Mpa = O=C(O)CCS
# Target: Cellular tumor antigen p53 (Homo sapiens) (UniProt P04637)
# Sequence (P04637 whole entry, looked up): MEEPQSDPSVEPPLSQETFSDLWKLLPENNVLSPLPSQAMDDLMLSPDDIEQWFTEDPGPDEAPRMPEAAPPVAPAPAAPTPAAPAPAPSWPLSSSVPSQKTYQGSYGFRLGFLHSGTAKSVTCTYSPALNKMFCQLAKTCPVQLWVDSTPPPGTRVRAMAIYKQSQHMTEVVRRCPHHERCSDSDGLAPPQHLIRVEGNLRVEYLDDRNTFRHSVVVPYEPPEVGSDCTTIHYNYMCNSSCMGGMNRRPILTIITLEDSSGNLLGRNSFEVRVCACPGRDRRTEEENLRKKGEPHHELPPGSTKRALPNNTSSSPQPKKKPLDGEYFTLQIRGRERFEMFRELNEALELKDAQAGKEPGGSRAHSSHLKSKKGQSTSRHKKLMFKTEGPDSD
# Assay: Primary qHTS for small molecule compounds that upregulate eGFP-tagged delta133p53alpha (in N-terminal) cells. (AID 2060322);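 further: series mostly up to about 56 µM; 0% = DMSO vehicle and 100% = reference activator; nearly all actives have a fitted effect of over 75% in size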
# Settings: NCI-H358 eGFP-delta133p53alpha fluorescence, 24 h; activation: hits give high values
# How it was run: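 NCI-H358 cells pre-induced 24 h with 10 ng/ml doxycycline for eGFP-delta133p53alpha, plated dox-free and exposed 24 h at 37C to titrated compounds. Fixed, Hoechst-stained; gated GFP peak intensity by laser scanning cytometry, normalized to DMSO (0%) and 57.5 uM 5-azacytidine (100%).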
row,SMILES,activation
1,Cc1ccnc(NS(=O)(=O)c2ccc(N)cc2)n1,-10.9%
2,C/C(=C(\CCO)SS/C(CCO)=C(\C)N(C=O)Cc1cnc(C)nc1N)N(C=O)Cc1cnc(C)nc1N,-9.6%
3,CCCN(CCc1cccs1)[C@H]1CCc2c(O)cccc2C1,5.08%
4,C[C@]12CCC(=O)C=C1C=C[C@@H]1[C@@H]2CC[C@@]2(C)[C@H]1CC[C@@]21CCC(=O)O1,-33.3%
5,NCC(=O)CCC(=O)O,-14.1%
6,CC(C)CCOC(=O)c1ccc(N(C)C)cc1,6.69%
7,COc1ccccc1N1CCN(CC(O)COc2cc(OC)c(OC)c(OC)c2)CC1 (stereo not given),-6.21%
8,OCCN1C[C@H](O)[C@@H](O)[C@H](O)[C@@H]1CO,24.9%
9,CN/C(=C\[N+](=O)[O-])NCCSCc1csc(CN(C)C)n1,-0.837%
10,CC(=O)NC(=O)c1ccccc1O,1.69%
11,NC(=O)N/N=C/c1ccc([N+](=O)[O-])o1,16.7% and -23.4%
12,Cc1onc(-c2ccccc2)c1C(=O)Cl,6.21%
13,COC(=O)C(c1ccccc1Cl)N1CCc2sccc2C1 (stereo not given),10.7%
14,O=C(CN1C(=O)C2(CCCC2)NCC1c1cc(F)cc(F)c1)Nc1ccc2c(c1)CC1(C2)C(=O)Nc2ncccc21 (stereo not given),0.477%
15,O=C1O[C@H]([C@@H](O)CO)C(O)=C1O,-9.6%
16,C[C@@H](O)[C@H]1C(=O)N2C(C(=O)OCOC(=O)C(C)(C)C)=C(SC3CN(C4=NCCS4)C3)[C@H](C)[C@H]12,-12.3%
17,CCOc1ccc(NC(=O)CC(C)O)cc1 (stereo not given),-0.837%
18,O=C(O)Cc1ccc2c(c1)C(=O)c1ccccc1CO2,7.34%
19,CN[C@@H]1[C@@H](O)[C@@H](O[C@@H]2[C@@H](O)[C@H](O[C@H]3O[C@H](CN)[C@@H](O)[C@H](O)[C@@H]3O)[C@@H](N)C[C@@H]2NC(=O)[C@@H](O)CN)OC[C@]1(C)O,-2.48%
20,O=C(O)P(=O)(O)O,-13%

row,SMILES,activation
1,CCOC(=O)C(O)c1ccccc1 (stereo not given),-24.3%
2,COc1ccc([C@@H]2CC(=O)c3c(O)cc(O[C@@H]4O[C@H](CO[C@@H]5O[C@@H](C)[C@H](O)[C@@H](O)[C@@H]5O)[C@@H](O)[C@H](O)[C@@H]4O)cc3O2)cc1O,4.43% and 6.54%
3,CCCCCC(C)N (stereo not given),28.8%
4,CC(=CC(=O)Nc1ccccc1C(=O)O)c1ccc2ccccc2c1,-15.6%
5,C=CCNc1c(O)cc2c(O)c1C[C@@H](C)C[C@H](OC)[C@@H](O)[C@@H](C)C=C(C)[C@H](OC(N)=O)[C@@H](OC)C=CC=C(C)C(=O)N2,1.58%
6,C[N+]1(CC2COC(c3ccccc3)(C3CCCCC3)O2)CCCCC1 (stereo not given),10.9%
7,C[C@@H](c1ncncc1F)C(O)(Cn1cncn1)c1ccc(F)cc1F (stereo not given in full),-2.82%
8,CCCCc1cc2ccccc2c(OCCN(C)C)n1,-0.565%
9,CC1(C)S[C@H]2[C@H](NC(=O)[C@@H](N)c3ccc(O)cc3)C(=O)N2[C@@H]1C(=O)O,-5.39%
10,CC(C)C(=O)SCCCCCCC(=O)Nc1nc(-c2ccccc2)cs1,49.2%
11,NC(=O)[C@@H]1CSSCCC(=O)N[C@@H](CCCCN=C(N)N)C(=O)NCC(=O)N[C@@H](CC(=O)O)C(=O)N[C@@H](Cc2c[nH]c3ccccc23)C(=O)N2CCC[C@H]2C(=O)N1 ([Mpa][hArg]GDWPC-NH2; disulfide 1-7),2.82%
12,Oc1ccccc1C=NCc1ccccc1,-19.2%
13,CC(=O)Nc1ccc(S(=O)(=O)Nc2ccc([N+](=O)[O-])cc2)cc1,-10.7%
14,Cc1c(Cn2ccnc2)c2ccccc2n1CCC(=O)O,-8.47%
15,CCCCCCCCCCCCCCCCCCO,3.35%
16,N#CC(=C(N)Sc1ccc(N)cc1)c1ccccc1C(F)(F)F,19.5%
17,N=C(N)c1ccc(OCCCOc2ccc(C(=N)N)cc2)cc1,-15.9%
18,CC1(c2ccccc2)OC(C(=O)O)=CC1=O (stereo not given),26.8%
19,CC(C)=C(C#N)C(=O)N1CCCN(c2cc(NCCC(=O)O)nc(-c3ccccn3)n2)CC1,3.35%
20,CCN(C)C(=O)Oc1cccc([C@H](C)N(C)C)c1,6.21% and 13.7%
